A549 viability: Nrf2 qHTS screen for inhibitors: counterscreen for cytotoxicity | A549 ARE-Fluc cells, CellTiter-Fluor viability, 18-24 h | Potency, µM (titrated, usually from 46 µM), for inactives: at the top dose activity change, negative = cytotoxicity, actives largely listed as inhibitors | hit rate 0.16% among 390,000 | AID 504648, 2011; also: potency is read from the fitted curve at half-maximal effect
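A549 ARE-Fluc cells in 5% FBS OPTI-MEM, 5000 cells/well, rested 2 h then exposed to compounds in concentration-response for 18-24 h at 37 °C. Viability by CellTiter-Fluor fluorescence (Ex 405/Em 525) after 30 min; luciferase luminescence (BugLite, 15 min, RT) read afterwards.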
Giardia kill: Small Molecules that selectively kill Giardia lamblia: qHTS; Giardia lamblia trophozoite viability; activity change, % at 7.66 µM, hits read low; hit rate 0.15% among 340,000; AID 540267, 2011; in the data active = activity change below about -80%; inconclusive = between about -30% and that limit;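 also: parasites exposed to compound for two days anaerobically before the ATP read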
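Viability, read as ATP luminescence: trophozoites at 100 cells/well, compound added, 48 hrs anaerobic at 37 deg C, then 15-30 min room-temperature development before reading.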
PI4K2A inh: qHTS for small molecular inhibitors of PI4K2A; activity change, negative = inhibition, % at 76.9 µM; Phosphatidylinositol 4-kinase type 2-alpha (Homo sapiens), Q9BTU6; AID 1346378, 2018; purified PI4K2A, ADP-Glo luminescence, 1 h; stronger effect = lower value; hit rate 0.13% among 420,000; in the data active = activity change below about -50%; inconclusive = mostly about -30% to -49%;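 also: -100% = wells without enzyme as full effect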
Target sequence (Q9BTU6 whole entry, looked up): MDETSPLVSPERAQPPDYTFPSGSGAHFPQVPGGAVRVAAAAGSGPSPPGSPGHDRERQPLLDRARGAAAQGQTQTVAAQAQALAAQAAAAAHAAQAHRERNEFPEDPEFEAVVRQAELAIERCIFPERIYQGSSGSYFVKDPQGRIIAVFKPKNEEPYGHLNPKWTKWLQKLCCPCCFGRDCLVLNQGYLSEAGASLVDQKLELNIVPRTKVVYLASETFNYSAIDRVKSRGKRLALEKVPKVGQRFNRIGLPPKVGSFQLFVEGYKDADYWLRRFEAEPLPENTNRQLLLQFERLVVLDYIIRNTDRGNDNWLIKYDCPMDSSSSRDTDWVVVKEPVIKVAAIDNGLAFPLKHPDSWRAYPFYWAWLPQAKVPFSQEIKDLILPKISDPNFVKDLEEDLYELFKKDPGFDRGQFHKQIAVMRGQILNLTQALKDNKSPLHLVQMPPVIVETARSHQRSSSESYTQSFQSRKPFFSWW
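ADP-Glo luminescence measured ADP generated by PI4K2A enzyme (4 ug/mL before mixing) with 1.2 mM PI substrate (pre-mix) and 300 microM ATP (pre-mix). Tris pH7.5 buffer with MgCl2, Triton X-100; 1 h reaction at ambient temperature.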
KB-3-1 tox: qHTS assay for MDR1-selective chemotherapeutics: Primary screen using the parental adenocarcinoma cell KB-3-1 | hit rate 1.4% among 400,000 | KB-3-1 viability, CellTiter-Glo ATP luminescence, 72 h | AID 1347075, 2019 | Potency, µM (top dose mostly 46.1 µM), usual class: cytotoxic; also: potency is read from the fitted curve at half-maximal effect; nearly all actives have a fitted effect of over 60% in size
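Cytotoxicity measured as CellTiter-Glo luminescence after 72 h at 37 C. Compound titrations were pinned onto drug-naive KB-3-1 parental adenocarcinoma cells grown in DMEM with 10% FBS, and normalized data fitted to concentration-response curves.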
KB-V1 MDR tox: qHTS assay for MDR1-selective chemotherapeutics: Primary screen using the drug-selected MDR subline cells KB-V1 | KB-V1 MDR cells viability, CellTiter-Glo, 72 h | Potency, µM (series often up to 46.1 µM), most hits filed as cytotoxic | hit rate 3.4% among 400,000; also: potency is read from the fitted curve at half-maximal effect; nearly all actives have a fitted effect of over 60% in size
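KB-V1 MDR subline cells in DMEM (phenol-red free, 10% FBS) exposed to compounds in qHTS concentration series for 72 h at 37 degrees C. Viability read by CellTiter-Glo luminescence; concentration-effect curves fitted after normalization and correction.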
Nrf2 block: Nrf2 qHTS screen for inhibitors; A549 ARE-Fluc reporter, luciferase luminescence, 18-24 h; Potency, µM (titrated, usually from 46 µM), without a hit: top-dose activity change, negative = inhibition, usual class: inhibitors; hit rate 2.1% among 360,000; AID 504444, 2011; also: potency is read from the fitted curve at half-maximal effect; nearly all actives have a fitted effect of over 60% in size
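Nrf2 function is reported as luminescence of an ARE-controlled luciferase in A549 cells. Compounds were tested at several concentrations, and a CellTiter-Fluor read on the same wells flagged cytotoxicity.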
Numbers without * were called inactive; ! = not active in a repeat. A selection: hits, their analogues and other compounds. The true share with any hit is near 5.7%. Unless noted, calls follow the shape of the dose curve; as a rule, active = well fitted curve in the direction sought with a large enough effect; inconclusive = small, poorly fitted or top-dose-only effect, or another doubt; inactive = no such curve, though single readings can be large; an effect the other way counts as inactive or inconclusive. Unless noted, % is scaled to controls: 0 for no effect and ±100 for the full control effect.

For COc1cccc(N2CCN(Cc3nc4scc(-c5ccccc5)c4c(=O)[nH]3)CC2)c1 the results were A549 viability -6%, Giardia kill 6, PI4K2A inh 2, KB-3-1 tox inconclusive, KB-V1 MDR tox 9.2µM* and Nrf2 block -24%.
`Cc1ccc(CNC(=O)CSc2ccsc2[N+](=O)[O-])cc1` gave A549 viability 0%, Giardia kill -88*, PI4K2A inh 3, KB-3-1 tox inactive, KB-V1 MDR tox inactive and Nrf2 block inconclusive.
Screening COc1ccc(C(=O)CSc2nnc(-c3cccnc3)n2-c2ccc(C)cc2)cc1 returned PI4K2A inh 6.
Screening Cc1ccc(Cl)cc1-n1ncc2c(N3CCN(Cc4ccccc4)CC3)ncnc21 returned A549 viability inconclusive, PI4K2A inh -4, KB-3-1 tox inconclusive and KB-V1 MDR tox inconclusive.
Screening Cc1ccc(Cn2cc(CN3[C@H](C)COc4cc(Br)ccc4S3(=O)=O)nn2)cc1 returned PI4K2A inh 4.
Cc1ccc(NC(=S)NNC(=S)Nc2ccc(C)cc2)cc1 was read as A549 viability 1%, Giardia kill -1, PI4K2A inh -5, KB-3-1 tox 3.7µM*, KB-V1 MDR tox inconclusive and Nrf2 block 3%.
For O=C(CSc1nncn2c1cc1sccc12)Nc1ccccc1C(F)(F)F the results were A549 viability 13%, PI4K2A inh 0 and Nrf2 block 21µM*.
For COc1ccc(CN2CCN(S(=O)(=O)c3ccccc3)CC2)c(OC)c1 the results were A549 viability 2%, Giardia kill 7, PI4K2A inh 9, KB-3-1 tox inactive, KB-V1 MDR tox 18µM*! and Nrf2 block inconclusive.
Screening COc1cccc(CCNS(=O)(=O)CCNC(=O)c2cccc(OC)c2)c1 returned A549 viability 0%, Giardia kill -13, PI4K2A inh 0, KB-3-1 tox inactive, KB-V1 MDR tox inactive and Nrf2 block -3%.
For COc1cc(NC(=O)CCn2nc(C)c(S(=O)(=O)N3CCCCC3)c2C)cc(OC)c1OC the results were A549 viability -2% and PI4K2A inh 3.
`CCCSc1nsc(NC(=O)C(c2ccccc2)c2ccccc2)n1` gave A549 viability inconclusive, Giardia kill -9, PI4K2A inh 24, KB-3-1 tox 26µM*, KB-V1 MDR tox inconclusive and Nrf2 block inconclusive.
O=C(O)COc1ccc(/C=N/n2cnc3scc(-c4cccs4)c3c2=O)cc1 was read as A549 viability 5%, Giardia kill -4, PI4K2A inh -8, KB-3-1 tox inactive, KB-V1 MDR tox inactive and Nrf2 block 8%.
Screening Cc1cccc(Cn2c(=O)n(-c3ccc(CC(=O)NCc4ccco4)cc3)c(=O)c3sccc32)c1 returned A549 viability 2%, Giardia kill -9, PI4K2A inh -2, KB-3-1 tox 23µM*, KB-V1 MDR tox inconclusive and Nrf2 block -26%.
For CC[C@@H](CCCc1ccc(OC)cc1)CCC(=O)N(c1ccccc1)c1ccccc1 the results were PI4K2A inh -2.
Cc1ccc(Cl)cc1N1CCN(Cc2nc3c(c(=O)[nH]c(=O)n3C)n2Cc2ccccc2F)CC1 was read as A549 viability -7%, Giardia kill 3, PI4K2A inh 1, KB-3-1 tox inconclusive, KB-V1 MDR tox inconclusive and Nrf2 block 18µM*.
For CCOC(=O)c1c(NC(=O)CSc2nnc(C)s2)sc2c1CCCCC2 the results were A549 viability -18%, Giardia kill -4, PI4K2A inh 2, KB-3-1 tox inactive, KB-V1 MDR tox inactive and Nrf2 block inconclusive.
`Cc1cccn2cc(-c3ccc(S(=O)(=O)N4CCCCC4)cc3)nc12` gave A549 viability -3%, Giardia kill -10, PI4K2A inh -5, KB-3-1 tox inactive, KB-V1 MDR tox inactive and Nrf2 block -10%.
For Cn1cc(S(=O)(=O)N2CCCCCC2)cc1C(=O)N1CCN(c2cccc(C(F)(F)F)c2)CC1 the results were A549 viability -9%, PI4K2A inh -3, KB-3-1 tox inconclusive and KB-V1 MDR tox 21µM*.
Screening Cc1ccc(S(=O)(=O)Nc2cc(Br)cc3cccnc23)cc1 returned A549 viability inconclusive, Giardia kill 10 and Nrf2 block inconclusive.
For C=CCN(C)CC#Cc1ccc(C)cc1 the results were PI4K2A inh 1.
`Clc1ccc2c(NCc3cccs3)ncnc2c1` gave A549 viability -4%, Giardia kill 6, PI4K2A inh 3, KB-3-1 tox inconclusive, KB-V1 MDR tox inactive and Nrf2 block 16µM*.
CCC(=O)OCCCN1CCC2(CCCCC2)C1=O was read as PI4K2A inh -3.
Screening Fc1ccccc1NC(=S)Nc1cccc2cnccc12 returned A549 viability 3%, Giardia kill inconclusive, PI4K2A inh -16, KB-3-1 tox inconclusive, KB-V1 MDR tox 23µM* and Nrf2 block inconclusive.
`CC1CCN(C(=O)CSc2nnc(-c3cccnc3)n2C2CCCCC2)CC1` gave A549 viability -2%, Giardia kill -5, PI4K2A inh 4, KB-3-1 tox inactive and KB-V1 MDR tox inactive.
Cc1ccc(NC(=O)COc2cccc(Oc3ccccc3)c2)cc1S(=O)(=O)N1CCOCC1 was read as A549 viability -4%, Giardia kill 0, PI4K2A inh 3, KB-3-1 tox 16µM*, KB-V1 MDR tox 12µM* and Nrf2 block inconclusive.
For Cc1ccc2oc(C(=O)NCc3ncc(C)[nH]3)c(C)c2c1 the results were A549 viability -13%, Giardia kill -14, PI4K2A inh 7, KB-3-1 tox 10µM*, KB-V1 MDR tox inconclusive and Nrf2 block 6%.
COc1ccc(N2CCN(S(=O)(=O)c3cc(-c4cc(C)no4)ccc3C(C)C)CC2)cc1 was read as A549 viability -3%, Giardia kill -6, PI4K2A inh -1, KB-3-1 tox inactive, KB-V1 MDR tox inconclusive and Nrf2 block inconclusive.
